Menin-MLL TR inh: displaces Texas Red mutant MLL peptide from human menin | O00255 | Menin + Texas Red MLL mutant peptide, fluorescence polarization | Potency, µM (titrated, usually from 61.6 µM), for inactives: at the highest dose FP activity change, negative = inhibition, most hits filed as inhibitors | 270,000 tested, 0.23% active; active = well fitted inhibition curve with a large enough effect in the polarisation, with a control signal flat, not every such curve was filed as active; inconclusive = small, poorly fitted or top-dose-only effect, or effect the other way, or a change in a side signal; inactive = no such curve, though single readings can be large or run the other way; the % refers to the polarisation; note: potency is the fitted concentration of half-maximal effect; % of control where 0% means no effect
Six1-Eya2 blk: Six1/Eya2 interaction inhibition. Q15475+O00167. AlphaScreen GST-Six1/His-Eya2 binding, biochemical; stronger effect = lower value. activity change, % (no concentration beside the values). 360,000 tested, 0.56% active. AID 651725; in the data active = activity change below about -65%; inconclusive = mostly about -30% to -63%; note: % is set by controls: 0 for no effect and ±100 for the full control effect
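AlphaScreen with GST-Six1 and His-Eya2 (5X mix: 250 nM and 500 nM), glutathione donor and nickel acceptor beads; buffer 50 mM Tris pH 8.0, 300 mM NaCl, 1 mM TCEP; 1 h at 37 C in the dark.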
CXXC DNA block: inhibitors of human MLL CXXC domain-DNA interaction. Potency, µM (top dose mostly 115 µM), for the others: top-dose activity change, negative = inhibition, usual class: inhibitors. AID 2662. Q03164. MLL-CXXC / FITC-HOXA9 DNA fluorescence polarization. 290,000 tested, 0.037% active; active = well fitted inhibition curve with a large enough effect in the polarisation, with a control signal flat, not every such curve was filed as active; inconclusive = small, poorly fitted or top-dose-only effect, or effect the other way, or a change in a side signal; inactive = no such curve, though single readings can be large or run the other way; the % refers to the polarisation; note: potency is the fitted concentration of half-maximal effect
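Steps: dispense CXXC domain solution (7 uM) → pin compounds or unlabeled HOX-A9 DNA control → 5 min ambient → add FLSN-HOX-A9 solution (50 nM) → spin → 30 min ambient → fluorescence polarization. Tris pH 7.5/NaCl/DTT/BSA buffer.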
Menin MLL FP FL: inhibitors of human menin-MLL interaction, wild-type MLL peptide. Fluorescence polarization, fluorescein-MLL peptide displacement from menin. FP activity change, % at 61.4 µM. 290,000 tested, under 10 active. AID 1766; active = well fitted curve in the direction sought with a large enough effect in the polarisation, not every such curve was filed as active; inconclusive = small, poorly fitted or top-dose-only effect, or effect the other way, or a change in a side signal; inactive = no such curve, though single readings can be large or run the other way; the % refers to the polarisation; note: % of control where 0% means no effect
GLS inhibitor: blocks human kidney-isoform glutaminase activity. O94925. Potency, µM (titrated, usually from 45.5 µM), inactives show at the top dose activity change, negative = inhibition, actives largely listed as inhibitors. GLS enzymatic activity, qHTS titration. 410,000 tested, 0.21% active; note: potency is the fitted concentration of half-maximal effect; % is set by controls: 0 for no effect and ±100 for the full control effect
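Glutamate formation by hKGA was monitored fluorometrically using coupled glutamate oxidase, HRP and Amplex Red. Substrate was added as 1 mM L-glutamine solution; incubation was 30 min at RT after an initial read.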
CtBP-E1A blk: blocks the CtBP interaction with E1A; AlphaScreen GST-E1A/His-CtBP binding, 1536-well; stronger effect = lower value; activity change, % (concentration not given with the values); 340,000 tested, 0.49% active; AID 651724; in the data active = activity change below about -65%; inconclusive = mostly about -30% to -63%; note: % is set by controls: 0 for no effect and ±100 for the full control effect
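Steps: dispense buffer (Tris pH 8.0, NaCl 300 mM, TCEP 1 mM, BSA, Tween 20); add 5X protein mix (GST-E1A, His-CtBP, 125 nM each); pin 23 nL compound; 2 h at 37 °C, dark; add 5X beads (50 ug/mL); 1 h; read.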
MLL CXXC Fl: inhibitors of human MLL CXXC domain-DNA interaction; shares compounds with CXXC DNA block; MLL CXXC-DNA binding, fluorescein FP; Potency, µM (doses to about 345 µM), for the others: at the highest dose activity change, negative = inhibition, hits mostly inhibitors; 200 tested, 70% active; AID 624160; note: potency is the fitted concentration of half-maximal effect; nearly all actives have a fitted effect of over 80% in size
MLL CXXC TxRed: MLL CXXC-DNA interaction inhibition, Texas Red FP. Potency, µM (top dose mostly 345 µM), without a hit: top-dose activity change, negative = inhibition, most hits filed as inhibitors. 200 tested, 40% active. MLL CXXC-DNA binding, Texas Red fluorescence polarization. shares compounds with CXXC DNA block. AID 624161; note: potency is the fitted concentration of half-maximal effect; % is set by controls: 0 for no effect and ±100 for the full control effect; nearly all actives have a fitted effect of over 75% in size
MLL CXXC TRF: disrupts human MLL CXXC domain binding to DNA by HTRF | shares compounds with CXXC DNA block | MLL CXXC-DNA binding, HTRF, biochemical | Potency, µM (doses to about 172 µM), for inactives: top-dose activity change, negative = inhibition, actives largely listed as inhibitors | 210 tested, 30% active | AID 624162; note: % is set by controls: 0 for no effect and ±100 for the full control effect; nearly all actives have a fitted effect of over 80% in size
* hit, by the source's call; ? = inconclusive; . = no result shown; ! = not active in a repeat; [ ] = dose if it differs, or a comment. Rows were chosen to be rich in hits. Some 0.83% of all compounds tested hit in one or more screens of this group. Unless noted, calls come from the whole dose curve; as a rule, active = well fitted curve in the direction sought with a large enough effect; inconclusive = small, poorly fitted or top-dose-only effect, or another doubt; inactive = no such curve, though single readings can be large; an effect the other way counts as inactive or inconclusive.

SMILES	Menin-MLL TR inh	Six1-Eya2 blk	CXXC DNA block	Menin MLL FP FL	GLS inhibitor	CtBP-E1A blk	MLL CXXC Fl	MLL CXXC TxRed	MLL CXXC TRF
Cc1c(CC(=O)N[C@@H](C)C(=O)O)c(=O)oc2c(C)c3occ(-c4ccccc4)c3cc12	-8.3%	-65.4*	6.2%	6.0	24.2%	-82.9*	.	.	.
O=[N+]([O-])c1ccc2[nH]c(O)c(N=NC(=S)NCC3CCCO3)c2c1 (centres undefined)	9.0%	-21.4	-7.6%	5.5	5.3%	-14.7	.	.	.
COc1ccc(CNc2ccc(N3CCOCC3)cc2)cc1	-5.5%	-1.1	-1.5%	4.0	42.3%	.	.	.	.
Cc1nn(C)c(C)c1CN(C)C(=O)C1c2ccccc2Oc2ccccc21	-1.4%	-1.8	31.6µM*	-1.4	1.2%	6.2	126µM*	?	-1.2%
CC(C)c1nnc(NC(=O)c2nc(S(=O)(=O)Cc3ccc(F)cc3)ncc2Cl)s1	.	18.3	?	.	-13.4%	-2.6	.	.	.
Cc1ccc(N=Nc2cc(C)ccc2N)cc1	.	?	0.6%	2.7	-0.6%	-80.4*	.	.	.
Nc1c(N=Nc2ccc(-c3ccc(N=Nc4cc(S(=O)(=O)O)c5ccccc5c4N)cc3)cc2)cc(S(=O)(=O)O)c2ccccc12	?	.	35.5µM*	?	?	.	22.5µM*	25.2µM*	9.68µM*
CCc1cccc(NC(=O)CSC2=NS(=O)(=O)c3ccccc32)c1	-10.5%	6.1	31.6µM*	2.8	5.4%	-19.9	89.5µM*	113µM*	15.3µM*
CC(NC(CCc1ccccc1)C(=O)O)C(=O)N1CCCC1C(=O)O (centres undefined)	.	.	.	.	-3.8%	.	.	.	.
Cc1ccc(-c2nn3c(-c4ccccc4C)nnc3c3ccccc23)cc1	.	.	.	.	1.1%	.	.	.	.
CCn1c(CSc2ncn[nH]2)nc2cc(C(=O)O)ccc21	.	2.7	?	5.4	-4.0%	12.3	61.8%	126µM*	3.0%
CO/N=C(/C(=O)N[C@@H]1C(=O)N2C(C(=O)OC(C)OC(C)=O)=C(COC(N)=O)CS[C@H]12)c1ccco1 (some centres undefined)	.	.	.	.	0.4%	.	.	.	.
Cc1ccc(S(=O)(=O)NC2OC(=O)C(Cl)=C2Cl)cc1 (centres undefined)	10.5%	-2.5	?	1.9	34.1%	-1.6	89.5µM*	142µM*	48.5µM*
CN(C(=O)C1CCN(S(=O)(=O)c2cccc3nonc23)CC1)C1CCCCC1	-1.0%	5.9	2.4%	0.6	4.0%	-11.0	.	.	.
C=Cc1c(C)c2cc3[nH]c(cc4nc(cc5nc(cc1[nH]2)C(C)=C5CCC(=O)O)C(CCC(=O)O)=C4C)c(C)c3C=C	?	1.1	20µM*!	-1.8	?	2.1	?	44.8µM*	38.5µM*
COC(=O)c1ccc2c(c1)SC1=C(CCCC1=O)N2	?	-18.8	28.2µM*	?	-0.8%	-10.4	100µM*	142µM*	171.0%
CCSc1nnc(NC(=O)c2nc(S(=O)(=O)Cc3ccc(F)cc3)ncc2Cl)s1	.	13.0	?	.	-2.2%	1.1	22.5µM*	100µM*	9.68µM*
Cn1c(=O)cc(SCC(=O)N2CCN(c3ccccc3F)CC2)c2ccc(Cl)cc21	.	.	.	.	-0.8%	.	.	.	.
CC(=O)O[C@H]1CC[C@@]2(C)C(=CCC3C2CC[C@]2(C)C(c4cccnc4)=CCC32)C1 (some centres undefined)	.	.	.	.	-1.3%	.	.	.	.
Cc1ccc(Sc2ccc(/C=C3/C(=O)NN(c4ccccc4)C3=O)o2)cc1	.	0.7	?	18.0	-19.7%	.	7.97µM*	32.5%	-0.8%
N#C/C(=C\c1cccs1)C(=O)c1ccccc1Cl	.	-1.9	22.4µM*	6.1	-6.1%	1.5	17.9µM*	71.1µM*	?
CC(=O)CC/C=C(\C)CC/C=C(/C)CC/C=C(\C)CCC=C(C)C	.	.	.	.	-0.3%	.	.	.	.
COc1ccc(OC2C=CC(c3ccccc3)OC2CO)cc1 (centres undefined)	0.1%[11.7 µM]	.	.	-2.2[11.7 µM]	.	.	.	.	.
Cc1ccc(-c2cc(C(=O)Nc3c(C)n(C)n(-c4ccccc4)c3=O)no2)cc1	?	2.9	10.9%	10.7	-4.8%	8.7	.	.	.
CN(C)C1=C(Cl)C(=O)N(c2ccc(Cl)c(Cl)c2)C1=O	.	7.7	?	-19.2	-5.0%	5.9	179µM*	43.7%	?
SMILES	Menin-MLL TR inh	Six1-Eya2 blk	CXXC DNA block	Menin MLL FP FL	GLS inhibitor	CtBP-E1A blk	MLL CXXC Fl	MLL CXXC TxRed	MLL CXXC TRF
O=C(NC1=NCCS1)c1cc(-c2ccc(-c3ccccc3)cc2)nc2ccccc12	11.2µM*	-1.4	.	1.7	8.3%	1.3	.	.	.
O=C1C(=Cc2cn(-c3ccccc3)nc2-c2ccc(OCc3ccccc3F)cc2)SC(=S)N1CCS(=O)(=O)O	.	-70.0*	.	.	36.8%	-14.7	.	.	.
Cc1ccc(C2CC(=O)Oc3ccc(O)cc32)cc1 (centres undefined)	5.0%[94.6 µM]	.	.	-0.6[94.6 µM]	.	.	.	.	.
O=C(NNc1c2ccccc2nc2ccccc12)c1ccc(O)cc1O	?	-83.6*	?	-1.6	32.6%	-84.1*	.	.	.
Cc1ccsc1C=C1C(=O)c2ccccc2C1=O	?	-2.6	?	0.2	-4.6%	-1.3	10µM*	-4.2%	13.8%
CCC(C)c1cc([N+](=O)[O-])cc([N+](=O)[O-])c1OC(=O)OC(C)C (centres undefined)	-21.7%	.	.	-0.9	.	.	.	.	.
O=C(CN1CCCC1)N/N=C/c1c(O)ccc2ccccc12	?	-90.2*	34.3%	?	13.3%	-91.3*	.	.	.
CC(=O)N/N=C/c1cc(C(C)(C)C)cc(/C=N/NC(C)=O)c1O	0.1%	-76.1*	?	?	15.6%	-87.8*	51.7%	-10.4%	45.3%
CC(=O)c1ccc(NC(=O)COCc2cc(-c3ccc(F)cc3)on2)cc1	.	.	.	.	0.0%	.	.	.	.
S=c1nc(-c2ccccn2)c(-c2ccccn2)n[nH]1	.	-83.2*	.	.	-2.2%	-88.8*	.	.	.
O=c1oc2ccc3ccccc3c2cc1-c1nnc(Nc2ccc(F)cc2)s1	.	.	.	.	-10.6%	.	.	.	.
CCOc1ccc(-c2cc(C)n3nc(C(=O)Nc4cc(Cl)ccc4O)cc3n2)cc1	.	.	.	.	0.3%	.	.	.	.
O=C(NN=Cc1c(O)ccc2ccccc12)C1CC1	.	?	.	.	34.4%	-68.6*	.	.	.
